Hit rate of the full screen: of about 140,000 compounds, about 1,200 (0.86%) were called active. Cut-off read from the data, not from the text of the source: active = activity change below about -25%; inactive = the rest. The entries come from a sample that favours actives as a whole.
Each compound was assayed against Inositol hexakisphosphate kinase 1 (Homo sapiens) (UniProt Q92551) (assay: Primary qHTS assay for small molecule inhibitors of Inositol hexaphosphate kinase 1 (IP6K1)). Details: ADP-Glo luminescence, 2 h, active compounds read low.
In short: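 ADP-Glo luminescence measures ADP made by human IP6K1 during a 2 h RT reaction with ATP/IP6 (mix at 1.3 mM/130 uM); top library doses 57.5 and 19.1 uM final.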
% is set by controls: 0 for no effect and ±100 for the full control effect.
Note: series mostly up to about 58 µM.

Chain of Inositol hexakisphosphate kinase 1 (Homo sapiens) (Q92551 whole entry, looked up): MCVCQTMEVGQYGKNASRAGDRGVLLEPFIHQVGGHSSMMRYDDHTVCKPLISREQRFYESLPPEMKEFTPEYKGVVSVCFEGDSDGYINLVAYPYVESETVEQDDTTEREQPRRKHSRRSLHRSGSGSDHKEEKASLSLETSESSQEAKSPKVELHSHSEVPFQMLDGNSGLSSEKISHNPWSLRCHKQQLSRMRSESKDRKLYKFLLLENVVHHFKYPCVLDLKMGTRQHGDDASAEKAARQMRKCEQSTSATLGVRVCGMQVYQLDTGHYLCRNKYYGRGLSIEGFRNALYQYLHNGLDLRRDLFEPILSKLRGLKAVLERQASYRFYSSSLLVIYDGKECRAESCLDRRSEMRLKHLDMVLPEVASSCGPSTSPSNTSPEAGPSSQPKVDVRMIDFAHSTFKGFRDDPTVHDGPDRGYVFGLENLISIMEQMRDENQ

Activity change, inactive:
CCCS(=O)(=O)N1CCC(N2CC(OCCOC)C23CCCCC3)CC1 (stereo not given) -5.2%
COc1ccc(N2CC(c3noc(-c4cc(OC)c(OC)c(OC)c4)n3)CC2=O)cc1 (stereo not given) 12.4%
COc1ccc(Nc2cnc3ccc(-c4ccc(OC)nc4)nn23)cc1 -13.5%
Cc1ccc(-c2ccc3nnc(CNC(=O)c4ccccn4)n3n2)cc1 -2.05%
O=C(Nc1cccc(NC(=O)c2ccc(Br)cc2)c1)c1ccccc1 -16%
CCOc1ccccc1CNC(=O)c1ccc(-n2c(C)cc3c2CCC(C)C3)cc1 (stereo not given) 14.3%
Cc1nc2c(c(C)nn2-c2ccccc2)c(C)c1CCC(=O)NCCc1ccc(Cl)cc1 11.8%
C=CCCC(=O)N1CCC2(CCCN(Cc3cccc(F)c3F)C2=O)C1 (stereo not given) -2.13%
O=C(C1CCCN(C(=O)C2CC2)C1)N1CCC(N2CCCC2=O)CC1 (stereo not given) -0.186%
O=C(C1CCN(Cc2ccccc2-c2ccccc2F)CC1)N1CCC(c2ccccc2)CC1 20.1%
COCCn1c(=O)n([C@H]2CCCN(C(=O)CCc3ccccc3)C2)c2ncccc21 6.71%
CCOc1ccc(C(=O)N2CCC(c3n[nH]c(=O)n3-c3ccccc3)CC2)cc1OCC -6.36%
CCOC(=O)c1cc2c(=O)n3ccccc3nc2n(CC2CCCO2)c1=NC(=O)c1ccccc1F (stereo not given) -9.99%
O=C1CCN(C(=O)[C@H](Cc2ccccc2)NC(=O)NC2CCCCC2)CCCOCCN1 9.58%
COc1ccc(-c2nn(CC(=O)NC3CCCC3)c3c2cnc2ccc(F)cc23)cc1 19.4%
CN(C)CC1(O)CCC2(CCN(C(=O)c3ccc4ccccc4n3)CC2)CC1 -13.2%
CCOc1ccc(CC(=O)NC2CCN(c3cc(-c4ccc(F)cc4)[nH]n3)CC2)cc1OCC 22.5%
CC1=C[C@@H](CNC(C)C)[C@H](C(C)C)C[C@H]1Cc1nnc(-c2ccc(C)cc2)o1 -3.97%
COC(=O)[C@H](NC(=O)C1=C[C@@H](NC(=O)CS(=O)(=O)c2ccccc2)[C@@H](O)[C@H](O)C1)C(C)C 22%
C(=C\c1ccccc1)/CN1CCN(c2ncncn2)CC1 -5.21%
COc1ccc(N2CCN(S(=O)(=O)CCNC(=O)C(c3ccccc3)c3ccccc3)CC2)cc1 23.7%
O=C(c1ccc(Cl)cc1)N1CCCC(n2cc(-c3nc(-c4ccccc4)no3)nn2)C1 (stereo not given) 5.18%
CN(C)c1ccc(CN(C)C2CCc3ccccc3C2)cc1 (stereo not given) -16.7%
CN(C)c1ccc(CN2CCC(N3Cc4ccccc4C3=O)CC2)cc1 -12.5%
COc1ccccc1-c1ccc(CN2CCC(NC(=O)c3ccncc3)C2)cc1 (stereo not given) 24.3%
CCOc1cccc(CC(=O)N2CCc3c([nH]c4ccccc34)C2c2ccc(F)cc2)c1OCC (stereo not given) 2.13%
C[C@H]1[C@@H]2[C@@H](O)C([C@H](C)C(=O)NC3CCCC3)CC[C@@]2(C)CC[C@@H]1NC(=O)c1ccc(C#N)cc1 (stereo not given in full) 8.22%
CC(=O)c1cc(CC(=O)NCc2cc(F)c(F)cc2F)cs1 -1.78%
O=C(CC1CCCN(c2cnn(CC3CC3)c(=O)c2)C1)N1CCCC1 (stereo not given) 15.7%
Cc1ccccc1N1CCCN(Cc2nc(-c3ccccn3)no2)CC1 -0.56%
COc1ccccc1N1CCCc2ncc(C(=O)N3CCCC[C@@H]3c3ccccc3)cc21 -3.23%
COc1ccc(-n2nc(C3CCN(Cc4ccccn4)CC3)[nH]c2=O)cc1 7.19%
Cn1c(CCC(=O)N2CC[C@H](CO)[C@H](O)C2)nc2cccnc21 -2.6%
CCn1c2ccccc2c2cc(CN3CCN(Cc4cccc(Cl)c4)CC3)ccc21 -4.05%
N#Cc1ccc(CN2CC(Oc3ccc(F)cc3F)C2)cc1 -14.3%
COc1ccc(CNC(=O)c2noc(-c3ccc(F)cc3)n2)cc1 7.64%
O=C1CCC2(C(=O)NCCCN3CCCC3)CCC=C2N1C1CCCC1 (stereo not given) 9.28%
CN(C)C[C@@H]1CN(c2ccncn2)C[C@H]1NC(=O)c1cc(C2CC2)[nH]n1 3.23%
CCn1nc(CNC(=O)C2CCC(=O)N(C3CCCC3)C2)c2ccccc21 (stereo not given) -2.6%
COC(=O)[C@H](NC(=O)[C@@H]1C[C@H](NC(=O)Nc2ccc(F)cc2F)CN1C(C)=O)C(C)C -6.82%
Cc1n[nH]c(C)c1CNC(=O)C1Cn2cccc2C(=O)N1Cc1ccccc1 (stereo not given) -3.14%
CSCC(=O)N1CCC2(CC1)CC(c1ccccc1)CN(C)C2 (stereo not given) 3.1%
O=C(Nc1cc(-c2ccncc2)nn1-c1ccccc1)c1ccccc1F -7.37%
CCc1ccccc1NC(=O)c1ccc(F)c(S(=O)(=O)NC2CCCCCC2)c1 15.5%

Activity change, active:
CC(C)(C)OC(=O)N1CCC(c2c(C(=O)N3CCc4ccccc4C3)cnn2-c2ccc(F)cc2)CC1 -28.8%
CCOC(=O)c1ccc(NC(=O)CCS(=O)(=O)c2ccc(C)cc2)cc1 -30%
O=c1c2ccccc2n(Cc2cccc(Cl)c2)c(=O)n1Cc1ccccc1 -26%
CCOC(=O)c1cc2c(=O)n3ccccc3nc2n(Cc2ccco2)c1=NC(=O)c1ccc(F)cc1 -40.8%
N#CSc1cc(SC#N)c(N)nc1N -42.8%
Cc1ccc(-c2onc(C)c2C)cc1S(=O)(=O)Nc1ccccn1 -25.5%
CCC(=O)Nc1cccc(-c2nc3cc(C)ccc3o2)c1 -27.3%
COc1ccc(-c2ccc3ncc(Nc4cc(F)cc(N5CCOCC5)c4)n3n2)cn1 -29.7%
CN(C)[C@@H]1C(=O)C(C(N)=O)=C(O)[C@@]2(O)C(=O)C3=C(O)c4c(O)ccc(Cl)c4[C@@H](O)[C@H]3C[C@@H]12 -40.7%
COc1c(C)cnc(CN(C)C(=O)C2CC(=O)N(C3CCCC3)C2)c1C (stereo not given) -26.5%
C(=C\c1ccccc1)/CN1CCN(c2nccc(-c3cccnc3)n2)CC1 -36.7%
